Experimental data published in publication PMC7862700, “An all-to-all approach to the identification of sequence-specific readers for epigenetic DNA modifications on cytosine”.

What was measured:
Assay in all cases: DAPPL (digital affinity profiling via proximity ligation, sequencing); 10 mM Tris-HCl pH 7.5, 50 mM NaCl, 1 mM DTT, 4% glycerol, room temperature, 30 min; GST-TFs on glutathione beads, 16-mer random dsDNA library, 0.1% formaldehyde crosslink after washing; high values mean tight binding
FLI1 = molecular target: T1, FLI1 (Homo sapiens, UniProt Q01543 1-452); conditions: protein: recombinant; tags: N-terminal GST; dsDNA, one strand shown
T1 sequence: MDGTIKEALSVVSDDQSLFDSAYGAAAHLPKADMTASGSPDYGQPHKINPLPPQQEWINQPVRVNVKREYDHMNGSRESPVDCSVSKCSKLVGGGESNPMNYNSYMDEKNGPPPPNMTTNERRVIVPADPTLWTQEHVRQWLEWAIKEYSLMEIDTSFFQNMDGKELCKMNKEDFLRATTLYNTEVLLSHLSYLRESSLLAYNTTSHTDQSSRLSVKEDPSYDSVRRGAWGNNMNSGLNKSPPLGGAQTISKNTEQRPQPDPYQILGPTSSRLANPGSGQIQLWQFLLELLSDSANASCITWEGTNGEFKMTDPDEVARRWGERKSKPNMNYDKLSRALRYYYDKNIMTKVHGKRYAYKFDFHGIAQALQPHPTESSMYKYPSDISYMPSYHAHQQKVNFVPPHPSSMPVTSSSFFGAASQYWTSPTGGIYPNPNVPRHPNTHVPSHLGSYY
Summary of the method: (§1)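 In yeast, human transcription factors were expressed with a GST fusion, then pulled down on glutathione beads and given DNA barcodes. Pooled with a tag-only sample, they were exposed to 200 nmole of a 16-mer random double-stranded DNA library (Tris/NaCl/DTT/glycerol buffer, room temperature, 30 min), washed, crosslinked with 0.1% formaldehyde, proximity-ligated using BsaI/T4 ligase for 1 h at 37 °C, PCR-amplified and read on an Illumina NextSeq500. Each hexamer's frequency of reads for a factor, divided by the matching frequency for the tag-only sample, gives the binding signal.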

ELK1 = molecular target: T2, ELK1 (Homo sapiens, UniProt P19419 1-428); conditions: protein: recombinant; tags: N-terminal GST; dsDNA, one strand shown
T2 sequence: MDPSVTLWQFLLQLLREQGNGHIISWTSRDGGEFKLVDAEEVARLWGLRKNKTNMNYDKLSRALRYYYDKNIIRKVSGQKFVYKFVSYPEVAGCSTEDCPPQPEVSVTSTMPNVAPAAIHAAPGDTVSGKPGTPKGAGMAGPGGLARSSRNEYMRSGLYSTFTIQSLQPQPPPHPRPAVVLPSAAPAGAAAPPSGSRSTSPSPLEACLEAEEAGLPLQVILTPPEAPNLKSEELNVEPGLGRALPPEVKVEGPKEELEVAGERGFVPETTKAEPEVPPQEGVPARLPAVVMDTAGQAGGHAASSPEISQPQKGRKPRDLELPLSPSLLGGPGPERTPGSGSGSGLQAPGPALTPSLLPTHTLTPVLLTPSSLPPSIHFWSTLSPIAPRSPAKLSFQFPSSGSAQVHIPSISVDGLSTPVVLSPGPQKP
Summary of the method: as §1

GABPA = molecular target: T3, GABPA (Homo sapiens, UniProt Q06546 1-454); conditions: protein: recombinant; tags: N-terminal GST; dsDNA, one strand shown
T3 sequence: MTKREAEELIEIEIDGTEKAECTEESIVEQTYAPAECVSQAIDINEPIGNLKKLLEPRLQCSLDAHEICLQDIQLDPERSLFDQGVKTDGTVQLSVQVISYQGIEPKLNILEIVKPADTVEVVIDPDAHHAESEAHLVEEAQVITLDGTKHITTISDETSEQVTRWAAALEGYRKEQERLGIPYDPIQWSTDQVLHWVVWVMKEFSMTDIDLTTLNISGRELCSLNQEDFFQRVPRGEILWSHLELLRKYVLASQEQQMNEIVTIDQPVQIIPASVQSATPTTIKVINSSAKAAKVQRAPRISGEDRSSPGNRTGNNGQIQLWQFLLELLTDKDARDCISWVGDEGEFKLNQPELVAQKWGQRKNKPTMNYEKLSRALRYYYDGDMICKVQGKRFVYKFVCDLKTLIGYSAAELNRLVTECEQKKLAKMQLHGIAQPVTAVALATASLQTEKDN
Summary of the method: as §1

ERG = molecular target: T4, ERG (Homo sapiens, UniProt P11308 1-479); conditions: protein: recombinant; tags: N-terminal GST; dsDNA, one strand shown
T4 sequence: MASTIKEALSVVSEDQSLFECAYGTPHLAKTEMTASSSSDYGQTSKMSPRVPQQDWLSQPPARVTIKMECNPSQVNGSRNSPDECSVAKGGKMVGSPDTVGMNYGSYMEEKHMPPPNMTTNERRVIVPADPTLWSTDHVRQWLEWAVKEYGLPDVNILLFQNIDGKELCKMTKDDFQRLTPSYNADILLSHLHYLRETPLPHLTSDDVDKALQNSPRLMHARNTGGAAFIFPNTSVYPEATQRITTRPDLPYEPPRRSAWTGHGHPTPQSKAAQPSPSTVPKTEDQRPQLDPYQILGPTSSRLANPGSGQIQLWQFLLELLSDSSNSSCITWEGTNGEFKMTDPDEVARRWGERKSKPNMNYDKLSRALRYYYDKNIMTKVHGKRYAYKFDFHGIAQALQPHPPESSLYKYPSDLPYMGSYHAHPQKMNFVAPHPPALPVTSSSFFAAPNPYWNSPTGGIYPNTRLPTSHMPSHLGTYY
Summary of the method: as §1

ELF1 = ELF1 (Homo sapiens, UniProt P32519 1-619); conditions: protein: recombinant; tags: N-terminal GST; dsDNA, one strand shown
Chain of ELF1 (P32519 whole entry): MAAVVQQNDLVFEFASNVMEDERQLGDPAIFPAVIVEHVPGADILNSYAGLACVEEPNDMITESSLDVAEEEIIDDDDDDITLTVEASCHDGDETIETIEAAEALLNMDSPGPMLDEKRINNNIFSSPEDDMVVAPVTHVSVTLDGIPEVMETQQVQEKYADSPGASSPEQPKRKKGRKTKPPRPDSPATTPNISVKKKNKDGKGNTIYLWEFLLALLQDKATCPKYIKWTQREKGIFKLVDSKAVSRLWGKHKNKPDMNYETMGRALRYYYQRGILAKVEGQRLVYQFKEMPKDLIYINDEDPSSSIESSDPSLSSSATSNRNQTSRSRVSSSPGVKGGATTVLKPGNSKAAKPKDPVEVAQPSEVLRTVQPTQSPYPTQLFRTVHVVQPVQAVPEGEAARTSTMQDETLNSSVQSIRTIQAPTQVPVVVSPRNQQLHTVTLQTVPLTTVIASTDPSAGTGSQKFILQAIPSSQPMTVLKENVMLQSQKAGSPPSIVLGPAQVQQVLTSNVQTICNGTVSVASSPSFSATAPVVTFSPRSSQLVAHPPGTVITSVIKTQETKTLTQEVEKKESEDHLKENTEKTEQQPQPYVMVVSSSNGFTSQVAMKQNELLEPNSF
Summary of the method: as §1

EHF = molecular target: T5, EHF (Homo sapiens, UniProt Q9NZC4 1-300); conditions: protein: recombinant; tags: N-terminal GST; dsDNA, one strand shown
T5 sequence: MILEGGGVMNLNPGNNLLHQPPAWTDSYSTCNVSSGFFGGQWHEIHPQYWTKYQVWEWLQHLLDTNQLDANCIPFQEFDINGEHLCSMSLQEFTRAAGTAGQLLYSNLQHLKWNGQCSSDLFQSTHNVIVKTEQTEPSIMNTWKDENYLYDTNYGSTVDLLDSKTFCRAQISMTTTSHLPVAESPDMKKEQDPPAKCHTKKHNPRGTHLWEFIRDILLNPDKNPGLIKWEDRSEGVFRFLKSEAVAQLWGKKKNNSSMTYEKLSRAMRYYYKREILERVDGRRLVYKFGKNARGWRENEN
Summary of the method: as §1

SPI1 = SPI1 (Homo sapiens, UniProt P17947 1-270); conditions: protein: recombinant; tags: N-terminal GST; dsDNA, one strand shown
Summary of the method: as §1

SPIB = SPIB (Homo sapiens, UniProt Q01892 1-262); conditions: protein: recombinant; tags: N-terminal GST; dsDNA, one strand shown
Chain of SPIB (Q01892 whole entry): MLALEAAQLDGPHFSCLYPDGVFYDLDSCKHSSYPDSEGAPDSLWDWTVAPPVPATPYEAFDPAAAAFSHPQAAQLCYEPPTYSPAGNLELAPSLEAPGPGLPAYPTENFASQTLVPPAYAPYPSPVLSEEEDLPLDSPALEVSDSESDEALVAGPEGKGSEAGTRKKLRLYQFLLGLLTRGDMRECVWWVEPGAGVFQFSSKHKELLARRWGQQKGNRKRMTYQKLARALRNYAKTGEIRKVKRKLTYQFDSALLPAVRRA
Summary of the method: as §1

ELK3 = molecular target: T6, ELK3 (Homo sapiens, UniProt P41970 1-407); conditions: protein: recombinant; tags: N-terminal GST; dsDNA, one strand shown
T6 sequence: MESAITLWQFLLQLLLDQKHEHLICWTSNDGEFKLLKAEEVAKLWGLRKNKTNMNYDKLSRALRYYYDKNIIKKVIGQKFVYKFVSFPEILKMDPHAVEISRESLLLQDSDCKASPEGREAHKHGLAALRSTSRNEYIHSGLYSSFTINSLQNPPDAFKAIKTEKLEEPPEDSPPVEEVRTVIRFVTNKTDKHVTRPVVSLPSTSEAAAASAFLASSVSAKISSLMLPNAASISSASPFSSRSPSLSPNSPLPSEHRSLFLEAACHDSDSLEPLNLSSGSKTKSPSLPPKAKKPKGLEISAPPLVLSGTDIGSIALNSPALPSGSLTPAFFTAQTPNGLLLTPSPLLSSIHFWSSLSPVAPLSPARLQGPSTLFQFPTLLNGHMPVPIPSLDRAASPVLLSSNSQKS
Summary of the method: as §1

FEV = molecular target: T7, FEV (Homo sapiens, UniProt Q99581 1-238); conditions: protein: recombinant; tags: N-terminal GST; dsDNA, one strand shown
T7 sequence: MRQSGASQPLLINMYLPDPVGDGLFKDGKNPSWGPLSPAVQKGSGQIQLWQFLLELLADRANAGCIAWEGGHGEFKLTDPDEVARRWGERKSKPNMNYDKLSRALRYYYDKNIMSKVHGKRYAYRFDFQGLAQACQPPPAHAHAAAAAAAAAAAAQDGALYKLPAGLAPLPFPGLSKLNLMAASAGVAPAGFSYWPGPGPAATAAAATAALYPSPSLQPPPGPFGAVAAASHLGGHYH
Summary of the method: as §1

ETV5 = ETV5 (Homo sapiens, UniProt P41161 1-510); conditions: protein: recombinant; tags: N-terminal GST; dsDNA, one strand shown
Chain of ETV5 (P41161 whole entry): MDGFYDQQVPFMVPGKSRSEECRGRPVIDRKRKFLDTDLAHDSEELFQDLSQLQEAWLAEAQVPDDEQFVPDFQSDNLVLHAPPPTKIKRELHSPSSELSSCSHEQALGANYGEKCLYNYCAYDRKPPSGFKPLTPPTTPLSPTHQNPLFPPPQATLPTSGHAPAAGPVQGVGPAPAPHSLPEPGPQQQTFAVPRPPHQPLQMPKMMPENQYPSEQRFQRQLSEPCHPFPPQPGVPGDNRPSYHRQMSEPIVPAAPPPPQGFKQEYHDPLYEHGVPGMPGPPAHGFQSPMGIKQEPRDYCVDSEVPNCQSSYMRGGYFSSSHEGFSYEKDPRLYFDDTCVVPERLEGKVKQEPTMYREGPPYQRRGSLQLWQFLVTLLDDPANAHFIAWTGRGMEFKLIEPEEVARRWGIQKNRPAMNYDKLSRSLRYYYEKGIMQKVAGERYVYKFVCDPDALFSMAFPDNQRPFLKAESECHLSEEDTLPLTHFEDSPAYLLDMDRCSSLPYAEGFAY
Summary of the method: as §1

HSF1 = HSF1 (Homo sapiens, UniProt Q00613 1-529); conditions: protein: recombinant; tags: N-terminal GST; chain copies: 3; dsDNA, one strand shown
Chain of HSF1 (Q00613 whole entry): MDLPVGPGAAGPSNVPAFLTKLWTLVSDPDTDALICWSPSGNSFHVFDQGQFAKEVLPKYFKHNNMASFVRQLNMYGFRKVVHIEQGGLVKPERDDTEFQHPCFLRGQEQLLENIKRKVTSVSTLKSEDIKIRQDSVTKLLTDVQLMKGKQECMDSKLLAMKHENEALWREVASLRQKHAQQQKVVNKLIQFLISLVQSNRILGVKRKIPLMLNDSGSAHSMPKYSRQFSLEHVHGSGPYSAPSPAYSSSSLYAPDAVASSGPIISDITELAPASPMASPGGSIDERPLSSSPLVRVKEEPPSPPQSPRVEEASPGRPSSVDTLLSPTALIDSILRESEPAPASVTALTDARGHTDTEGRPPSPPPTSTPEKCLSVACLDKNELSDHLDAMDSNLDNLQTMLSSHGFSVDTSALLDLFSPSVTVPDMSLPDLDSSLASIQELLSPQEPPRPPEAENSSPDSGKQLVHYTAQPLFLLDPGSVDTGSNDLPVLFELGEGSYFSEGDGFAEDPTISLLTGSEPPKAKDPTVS
Summary of the method: as §1

SPIC = molecular target: T8, SPIC (Homo sapiens, UniProt Q8N5J4 1-248); conditions: protein: recombinant; tags: N-terminal GST; dsDNA, one strand shown
T8 sequence: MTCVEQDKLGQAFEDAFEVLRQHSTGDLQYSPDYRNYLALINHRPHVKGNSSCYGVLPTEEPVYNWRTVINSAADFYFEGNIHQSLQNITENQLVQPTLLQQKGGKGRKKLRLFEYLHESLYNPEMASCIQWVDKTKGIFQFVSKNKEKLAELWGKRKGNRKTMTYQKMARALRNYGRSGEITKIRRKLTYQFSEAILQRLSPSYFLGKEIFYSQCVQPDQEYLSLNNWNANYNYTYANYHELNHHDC
Summary of the method: as §1

ELF4 = ELF4 (Homo sapiens, UniProt Q99607 1-663); conditions: protein: recombinant; tags: N-terminal GST; dsDNA, one strand shown
Chain of ELF4 (Q99607 whole entry): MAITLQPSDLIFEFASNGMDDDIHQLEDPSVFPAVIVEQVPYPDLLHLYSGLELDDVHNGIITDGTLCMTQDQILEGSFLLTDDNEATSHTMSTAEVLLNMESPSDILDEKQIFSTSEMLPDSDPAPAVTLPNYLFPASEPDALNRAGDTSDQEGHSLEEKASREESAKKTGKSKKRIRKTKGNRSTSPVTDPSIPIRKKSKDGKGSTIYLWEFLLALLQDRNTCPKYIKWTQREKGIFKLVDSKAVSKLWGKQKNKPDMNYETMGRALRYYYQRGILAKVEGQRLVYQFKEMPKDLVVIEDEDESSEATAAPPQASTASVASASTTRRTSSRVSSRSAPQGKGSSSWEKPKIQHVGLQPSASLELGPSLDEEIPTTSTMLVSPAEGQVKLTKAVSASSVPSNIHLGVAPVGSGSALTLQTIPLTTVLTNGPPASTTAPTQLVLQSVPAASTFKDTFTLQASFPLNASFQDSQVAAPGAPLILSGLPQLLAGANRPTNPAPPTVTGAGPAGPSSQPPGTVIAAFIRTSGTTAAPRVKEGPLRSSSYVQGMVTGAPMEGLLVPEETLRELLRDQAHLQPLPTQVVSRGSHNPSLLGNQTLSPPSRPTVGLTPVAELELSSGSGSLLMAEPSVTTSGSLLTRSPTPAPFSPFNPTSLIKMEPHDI
Summary of the method: as §1

ELK4 = molecular target: T9, ELK4 (Homo sapiens, UniProt P28324-2 1-405); conditions: protein: recombinant; tags: N-terminal GST; dsDNA, one strand shown
T9 sequence: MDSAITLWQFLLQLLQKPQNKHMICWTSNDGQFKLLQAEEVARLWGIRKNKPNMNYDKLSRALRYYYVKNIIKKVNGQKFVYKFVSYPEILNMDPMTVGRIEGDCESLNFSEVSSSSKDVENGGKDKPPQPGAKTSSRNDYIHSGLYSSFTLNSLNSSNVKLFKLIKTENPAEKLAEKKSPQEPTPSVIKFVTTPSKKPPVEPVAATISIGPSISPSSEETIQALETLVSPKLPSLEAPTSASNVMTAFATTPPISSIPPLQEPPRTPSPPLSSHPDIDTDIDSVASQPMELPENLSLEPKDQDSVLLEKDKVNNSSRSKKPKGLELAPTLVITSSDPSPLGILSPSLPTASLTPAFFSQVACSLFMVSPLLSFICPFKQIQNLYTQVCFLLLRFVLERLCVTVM
Summary of the method: as §1

ETV2 = molecular target: T10, ETV2 (Homo sapiens, UniProt O00321 1-342); conditions: protein: recombinant; tags: N-terminal GST; dsDNA, one strand shown
T10 sequence: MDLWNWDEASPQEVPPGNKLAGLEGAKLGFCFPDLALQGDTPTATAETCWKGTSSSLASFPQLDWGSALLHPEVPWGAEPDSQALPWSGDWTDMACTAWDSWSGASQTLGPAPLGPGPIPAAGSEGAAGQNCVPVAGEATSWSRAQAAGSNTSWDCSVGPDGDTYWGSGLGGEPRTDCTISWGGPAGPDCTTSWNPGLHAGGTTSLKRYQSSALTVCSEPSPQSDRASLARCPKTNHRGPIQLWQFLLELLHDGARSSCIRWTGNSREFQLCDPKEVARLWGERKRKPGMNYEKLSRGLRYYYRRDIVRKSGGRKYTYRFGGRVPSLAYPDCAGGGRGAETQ
Summary of the method: as §1

ELF3 = molecular target: T11, ELF3 (Homo sapiens, UniProt P78545 1-371); conditions: protein: recombinant; tags: N-terminal GST; dsDNA, one strand shown
T11 sequence: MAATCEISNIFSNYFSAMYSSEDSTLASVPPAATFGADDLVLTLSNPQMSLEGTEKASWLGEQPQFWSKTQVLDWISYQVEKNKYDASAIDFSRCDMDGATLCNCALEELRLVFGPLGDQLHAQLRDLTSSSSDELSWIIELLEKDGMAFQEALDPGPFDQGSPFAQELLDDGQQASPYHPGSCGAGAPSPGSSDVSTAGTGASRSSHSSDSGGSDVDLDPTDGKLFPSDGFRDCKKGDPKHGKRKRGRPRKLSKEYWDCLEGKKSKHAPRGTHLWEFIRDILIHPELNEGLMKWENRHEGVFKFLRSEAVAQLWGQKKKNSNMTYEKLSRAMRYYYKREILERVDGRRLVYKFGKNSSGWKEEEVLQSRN
Summary of the method: as §1

CRX = CRX (Homo sapiens, UniProt O43186 1-299); conditions: protein: recombinant; tags: N-terminal GST; dsDNA, one strand shown
Chain of CRX (O43186 whole entry): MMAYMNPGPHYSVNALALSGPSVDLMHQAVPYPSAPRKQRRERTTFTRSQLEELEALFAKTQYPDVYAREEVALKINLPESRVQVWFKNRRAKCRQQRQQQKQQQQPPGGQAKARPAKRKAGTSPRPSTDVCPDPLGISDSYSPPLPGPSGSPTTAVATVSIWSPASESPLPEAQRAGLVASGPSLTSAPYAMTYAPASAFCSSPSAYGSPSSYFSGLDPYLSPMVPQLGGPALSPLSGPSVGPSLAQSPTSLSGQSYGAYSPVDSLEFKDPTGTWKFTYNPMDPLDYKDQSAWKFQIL
Summary of the method: as §1

ETV1 = ETV1 (Homo sapiens, UniProt P50549 1-477); conditions: protein: recombinant; tags: N-terminal GST; dsDNA, one strand shown
Chain of ETV1 (P50549 whole entry): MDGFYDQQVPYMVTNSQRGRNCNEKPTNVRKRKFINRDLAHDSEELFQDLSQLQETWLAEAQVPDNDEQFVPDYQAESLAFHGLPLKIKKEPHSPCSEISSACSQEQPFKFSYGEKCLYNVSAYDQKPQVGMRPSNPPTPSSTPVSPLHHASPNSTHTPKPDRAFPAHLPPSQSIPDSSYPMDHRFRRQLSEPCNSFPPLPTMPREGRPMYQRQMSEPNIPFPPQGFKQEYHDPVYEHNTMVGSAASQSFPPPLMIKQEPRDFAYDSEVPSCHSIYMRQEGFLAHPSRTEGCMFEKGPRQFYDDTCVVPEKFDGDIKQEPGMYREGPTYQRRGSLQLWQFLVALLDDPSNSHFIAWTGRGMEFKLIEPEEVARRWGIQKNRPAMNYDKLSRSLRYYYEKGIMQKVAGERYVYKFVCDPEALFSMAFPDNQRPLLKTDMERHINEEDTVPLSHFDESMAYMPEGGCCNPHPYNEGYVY
Summary of the method: as §1

**Q.** Which results are given for GCTTCC?
**A.** binding signal (FLI1): 3.32 fold enrichment (6-mer frequency, TF over GST control); binding signal (ELK1): 3.85 fold enrichment (6-mer frequency, TF over GST control); binding signal (GABPA): 3.27 fold enrichment (6-mer frequency, TF over GST control); binding signal (ERG): 4 fold enrichment (6-mer frequency, TF over GST control); binding signal (ELF1): 3.21 fold enrichment (6-mer frequency, TF over GST control); binding signal (EHF): 3.72 fold enrichment (6-mer frequency, TF over GST control); binding signal (SPI1): 3.73 fold enrichment (6-mer frequency, TF over GST control); binding signal (SPIB): 3.8 fold enrichment (6-mer frequency, TF over GST control); binding signal (ELK3): 4.31 fold enrichment (6-mer frequency, TF over GST control); binding signal (FEV): 4.3 fold enrichment (6-mer frequency, TF over GST control); binding signal (ETV5): 3.97 fold enrichment (6-mer frequency, TF over GST control); binding signal (HSF1): 1.47 fold enrichment (6-mer frequency, TF over GST control); binding signal (SPIC): 3.3 fold enrichment (6-mer frequency, TF over GST control); binding signal (ELF4): 3.18 fold enrichment (6-mer frequency, TF over GST control); binding signal (ELK4): 2.98 fold enrichment (6-mer frequency, TF over GST control); binding signal (ETV2): 3.44 fold enrichment (6-mer frequency, TF over GST control); binding signal (ELF3): 3.14 fold enrichment (6-mer frequency, TF over GST control); binding signal (CRX): 1.19 fold enrichment (6-mer frequency, TF over GST control); binding signal (ETV1): 3.62 fold enrichment (6-mer frequency, TF over GST control)
